Common to all, as to set-up: scale not given: direction of the effect not stated beside the values
Experiment [1] addresses Protein translocase subunit SecA (Escherichia coli (strain K12)) (UniProt P10408). Put plainly: Assay to Identify E. coli SecA ATPase Inhibitors. The experiment is classed as functional. To be noted: 30 µM.
In experiment [2] the target is T1, Ubiquitin-activating enzyme e1, putative (Leishmania donovani (strain BPK282A1)) (UniProt E9BSI1).
T1 sequence (whole entry): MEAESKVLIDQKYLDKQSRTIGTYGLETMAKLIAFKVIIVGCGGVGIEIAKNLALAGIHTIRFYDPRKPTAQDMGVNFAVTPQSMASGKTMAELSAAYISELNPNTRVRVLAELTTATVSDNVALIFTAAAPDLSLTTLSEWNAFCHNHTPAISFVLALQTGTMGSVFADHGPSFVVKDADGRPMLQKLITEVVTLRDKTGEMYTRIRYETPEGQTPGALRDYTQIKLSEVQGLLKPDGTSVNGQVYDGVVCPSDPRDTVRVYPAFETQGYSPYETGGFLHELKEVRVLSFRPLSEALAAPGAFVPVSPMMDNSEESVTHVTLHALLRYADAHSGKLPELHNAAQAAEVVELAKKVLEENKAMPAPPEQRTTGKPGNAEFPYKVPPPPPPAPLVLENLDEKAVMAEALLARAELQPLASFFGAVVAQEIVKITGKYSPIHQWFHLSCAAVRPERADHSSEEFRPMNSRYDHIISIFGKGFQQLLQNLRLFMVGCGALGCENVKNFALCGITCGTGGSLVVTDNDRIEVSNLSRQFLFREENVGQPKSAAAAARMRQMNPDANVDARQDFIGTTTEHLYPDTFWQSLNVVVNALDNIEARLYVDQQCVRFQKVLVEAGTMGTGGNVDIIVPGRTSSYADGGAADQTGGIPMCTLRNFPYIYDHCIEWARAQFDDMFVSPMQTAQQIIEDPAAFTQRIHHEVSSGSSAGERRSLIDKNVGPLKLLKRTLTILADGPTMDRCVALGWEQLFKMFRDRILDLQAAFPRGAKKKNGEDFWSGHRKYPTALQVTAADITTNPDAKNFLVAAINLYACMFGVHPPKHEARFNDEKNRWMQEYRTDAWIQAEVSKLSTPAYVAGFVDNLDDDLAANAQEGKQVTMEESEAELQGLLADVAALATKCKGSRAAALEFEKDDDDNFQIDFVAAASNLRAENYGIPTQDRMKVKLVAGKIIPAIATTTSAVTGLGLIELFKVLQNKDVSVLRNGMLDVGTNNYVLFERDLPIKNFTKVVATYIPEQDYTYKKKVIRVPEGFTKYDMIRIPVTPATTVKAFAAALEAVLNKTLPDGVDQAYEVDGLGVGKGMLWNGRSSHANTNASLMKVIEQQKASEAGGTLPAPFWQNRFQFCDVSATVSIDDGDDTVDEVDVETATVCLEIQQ
Put plainly: Leishmania donovani Ubiquitin Activating Enzyme (LdE1). The experiment is classed as functional. The note with it: 30 µM.

Experiment [3] deals with AMP-activated protein kinase, AMPK (Homo sapiens) (UniProt P54646+O43741+P54619+Q9UGJ0+Q9Y478+Q13131+Q9UGI9). Put plainly: AMP-dependent Kinase enzyme assay. An in vitro enzyme assay that detects ADP turnover that is directly proportional to AMPK activity. This uses naive AMPK that is activated during the assay with MK-8722. The experiment is classed as functional. The note with it: 30 µM.

Experiment [4] has as its target Sialic acid-binding Ig-like lectin 9 (Homo sapiens) (UniProt Q9Y336). Put plainly: Hs-Siglec9 ALPHAscreen SOP 20170721. The note with it: 10 µM. Background: In Alpha technology, singlet oxygen from a donor bead excites a nearby acceptor bead.
Another experiment concerns Trypanosoma cruzi. Put plainly: Trypanosoma cruzi phosphomannomutase and mannose-1-phosphate guanylyltransferase assay. The class given is functional. The note with it: 10 µM.
The target of experiment [5] is T2, Arginase-2, mitochondrial (Homo sapiens) (UniProt P78540).
T2 sequence (whole entry): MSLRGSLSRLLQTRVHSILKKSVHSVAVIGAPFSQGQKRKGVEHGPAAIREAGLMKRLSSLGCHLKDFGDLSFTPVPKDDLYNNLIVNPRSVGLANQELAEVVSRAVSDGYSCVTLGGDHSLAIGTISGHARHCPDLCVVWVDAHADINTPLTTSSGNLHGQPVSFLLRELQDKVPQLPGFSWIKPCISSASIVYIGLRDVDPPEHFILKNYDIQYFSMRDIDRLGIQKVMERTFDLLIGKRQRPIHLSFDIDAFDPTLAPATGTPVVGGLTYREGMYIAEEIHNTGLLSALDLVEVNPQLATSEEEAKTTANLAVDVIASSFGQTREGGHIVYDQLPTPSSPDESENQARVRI
Kind of experiment: in vitro enzyme assay to detect the production of urea directly proportional to the activity of Arginase II. Also: in the data most compounds retested in dose-response had high values. The class given is functional. To be noted: 33.3 µM.

The target of experiment [6] is T3, Proteasome subunit beta (Trypanosoma cruzi) (UniProt O96673).
T3 sequence (whole entry): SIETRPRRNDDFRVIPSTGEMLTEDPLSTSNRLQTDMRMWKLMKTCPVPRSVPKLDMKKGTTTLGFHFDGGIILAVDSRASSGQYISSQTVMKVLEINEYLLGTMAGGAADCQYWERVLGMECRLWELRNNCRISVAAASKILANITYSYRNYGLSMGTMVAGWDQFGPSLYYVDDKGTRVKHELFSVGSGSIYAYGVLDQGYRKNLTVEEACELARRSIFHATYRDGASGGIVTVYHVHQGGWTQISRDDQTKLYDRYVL
Kind of experiment: Trypanosoma cruzi proteasome chymotrypsin-like activity (TcProtChymo) assay. Also: in the data most compounds retested in dose-response had high values. The experiment is classed as functional. The note with it: 9.37 µM.

For another experiment, the species on record is Homo sapiens. Put plainly: To identify inhibition of the IFN signalling (Jak-Stat) pathway via expression of an eGFP reporter gene under the control of an IFN-stimulated response element (ISRE) containing MxA promoter. The class given is functional. To be noted: 30 µM.
Experiment [7] addresses T4, Tyrosyl-tRNA synthetase, putative (Trypanosoma cruzi (strain CL Brener)) (UniProt Q4DSP6).
T4 sequence (whole entry): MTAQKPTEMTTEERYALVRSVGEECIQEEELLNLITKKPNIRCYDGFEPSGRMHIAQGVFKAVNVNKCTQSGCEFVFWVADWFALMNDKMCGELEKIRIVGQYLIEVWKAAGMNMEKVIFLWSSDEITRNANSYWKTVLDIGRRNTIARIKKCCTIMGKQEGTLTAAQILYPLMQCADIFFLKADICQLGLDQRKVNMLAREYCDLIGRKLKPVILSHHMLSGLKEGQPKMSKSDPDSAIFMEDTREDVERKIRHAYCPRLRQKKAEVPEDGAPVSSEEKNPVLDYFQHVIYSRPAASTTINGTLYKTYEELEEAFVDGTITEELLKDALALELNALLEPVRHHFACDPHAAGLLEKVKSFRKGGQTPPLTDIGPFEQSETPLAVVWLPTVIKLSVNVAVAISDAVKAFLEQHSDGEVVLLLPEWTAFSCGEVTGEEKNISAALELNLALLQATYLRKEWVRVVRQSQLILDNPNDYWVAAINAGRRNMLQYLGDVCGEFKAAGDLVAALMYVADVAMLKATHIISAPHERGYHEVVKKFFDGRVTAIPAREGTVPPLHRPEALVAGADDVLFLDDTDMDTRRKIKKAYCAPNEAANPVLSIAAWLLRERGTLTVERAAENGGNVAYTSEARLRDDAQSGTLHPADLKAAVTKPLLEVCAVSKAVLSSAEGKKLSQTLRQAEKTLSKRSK
Kind of experiment: Trypanosoma cruzi tyrosyl tRNA synthetase (TcYRS) _High Tyrosine SOP. Also: in the data most compounds retested in dose-response had high values. The class given is functional. To be noted: 30 µM.

In experiment [8] the target is T4, Tyrosyl-tRNA synthetase, putative (Trypanosoma cruzi (strain CL Brener)). Kind of experiment: Trypanosoma cruzi tyrosyl tRNA synthetase (TcYRS) SOP. The experiment is classed as functional. To be noted: 30 µM.
Experiment [9] deals with Chromo domain-containing protein 1 (Saccharomyces cerevisiae (strain ATCC 204508 / S288c) (Baker's yeast)) (UniProt P32657). Kind of experiment: ScCHD-1 Enzyme Inhibition Assay. Also: in the data most compounds retested in dose-response had high values. The class given is functional. The note with it: 30 µM.

The values that follow come from ChEMBL document CHEMBL3988442, “University of Dundee, Small-Polar-MMV Screening Library” (2021).

Molecules are shown by their SMILES. For some of these results: Potency and affinity values are given separately.

Chain of Chromo domain-containing protein 1 (Saccharomyces cerevisiae (strain ATCC 204508 / S288c) (Baker's yeast)) (P32657 whole entry, the tested form may be a part): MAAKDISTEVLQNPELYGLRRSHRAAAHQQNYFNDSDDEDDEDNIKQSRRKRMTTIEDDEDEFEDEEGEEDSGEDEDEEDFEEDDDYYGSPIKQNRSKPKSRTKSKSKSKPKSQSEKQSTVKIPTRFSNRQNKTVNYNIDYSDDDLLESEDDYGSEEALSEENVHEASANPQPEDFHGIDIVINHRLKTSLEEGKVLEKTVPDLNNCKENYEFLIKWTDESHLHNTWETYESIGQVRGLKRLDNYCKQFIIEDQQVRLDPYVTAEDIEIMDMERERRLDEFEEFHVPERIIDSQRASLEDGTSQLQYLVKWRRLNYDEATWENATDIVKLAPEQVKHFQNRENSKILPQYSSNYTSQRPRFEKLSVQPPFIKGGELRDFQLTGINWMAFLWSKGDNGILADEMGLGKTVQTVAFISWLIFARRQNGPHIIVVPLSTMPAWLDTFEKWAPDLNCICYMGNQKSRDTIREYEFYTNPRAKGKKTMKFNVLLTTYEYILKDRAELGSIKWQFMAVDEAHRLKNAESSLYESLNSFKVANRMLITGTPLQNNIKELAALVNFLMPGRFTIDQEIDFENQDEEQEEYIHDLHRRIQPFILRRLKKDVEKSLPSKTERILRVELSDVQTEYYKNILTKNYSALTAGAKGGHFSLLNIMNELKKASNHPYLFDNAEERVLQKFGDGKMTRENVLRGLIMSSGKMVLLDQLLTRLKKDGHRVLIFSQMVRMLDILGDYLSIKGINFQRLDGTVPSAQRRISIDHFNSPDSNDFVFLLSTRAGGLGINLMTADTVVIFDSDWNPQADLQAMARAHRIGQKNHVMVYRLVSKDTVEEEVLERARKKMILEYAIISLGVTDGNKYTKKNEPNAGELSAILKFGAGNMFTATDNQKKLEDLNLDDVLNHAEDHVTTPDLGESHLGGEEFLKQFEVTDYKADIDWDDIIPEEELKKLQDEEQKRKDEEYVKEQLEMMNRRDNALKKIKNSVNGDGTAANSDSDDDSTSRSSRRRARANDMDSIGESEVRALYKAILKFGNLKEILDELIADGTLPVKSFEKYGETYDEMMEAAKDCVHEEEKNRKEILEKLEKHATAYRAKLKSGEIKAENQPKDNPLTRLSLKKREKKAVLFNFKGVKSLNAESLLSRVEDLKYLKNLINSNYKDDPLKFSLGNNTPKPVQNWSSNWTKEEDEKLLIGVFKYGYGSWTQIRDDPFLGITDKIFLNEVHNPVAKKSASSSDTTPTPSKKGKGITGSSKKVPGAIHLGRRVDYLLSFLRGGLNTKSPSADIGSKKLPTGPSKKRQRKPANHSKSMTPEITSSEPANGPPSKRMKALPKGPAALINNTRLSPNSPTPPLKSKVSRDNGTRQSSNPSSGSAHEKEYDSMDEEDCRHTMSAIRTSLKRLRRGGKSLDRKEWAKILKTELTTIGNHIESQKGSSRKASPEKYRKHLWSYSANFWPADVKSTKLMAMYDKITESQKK
Chain of Sialic acid-binding Ig-like lectin 9 (Homo sapiens) (Q9Y336 whole entry): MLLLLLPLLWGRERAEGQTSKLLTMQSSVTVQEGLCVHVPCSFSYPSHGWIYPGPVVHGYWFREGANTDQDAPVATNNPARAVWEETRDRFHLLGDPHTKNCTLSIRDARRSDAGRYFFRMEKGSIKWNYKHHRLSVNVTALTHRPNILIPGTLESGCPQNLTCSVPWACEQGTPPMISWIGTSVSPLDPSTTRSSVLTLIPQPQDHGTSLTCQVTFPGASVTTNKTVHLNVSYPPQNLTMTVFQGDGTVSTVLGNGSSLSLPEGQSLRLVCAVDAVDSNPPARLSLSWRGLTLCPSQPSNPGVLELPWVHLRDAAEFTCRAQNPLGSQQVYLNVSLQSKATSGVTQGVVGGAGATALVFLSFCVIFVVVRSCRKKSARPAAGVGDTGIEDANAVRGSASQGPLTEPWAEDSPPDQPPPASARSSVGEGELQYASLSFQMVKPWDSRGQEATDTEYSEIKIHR
Chain of Protein translocase subunit SecA (Escherichia coli (strain K12)) (P10408 whole entry): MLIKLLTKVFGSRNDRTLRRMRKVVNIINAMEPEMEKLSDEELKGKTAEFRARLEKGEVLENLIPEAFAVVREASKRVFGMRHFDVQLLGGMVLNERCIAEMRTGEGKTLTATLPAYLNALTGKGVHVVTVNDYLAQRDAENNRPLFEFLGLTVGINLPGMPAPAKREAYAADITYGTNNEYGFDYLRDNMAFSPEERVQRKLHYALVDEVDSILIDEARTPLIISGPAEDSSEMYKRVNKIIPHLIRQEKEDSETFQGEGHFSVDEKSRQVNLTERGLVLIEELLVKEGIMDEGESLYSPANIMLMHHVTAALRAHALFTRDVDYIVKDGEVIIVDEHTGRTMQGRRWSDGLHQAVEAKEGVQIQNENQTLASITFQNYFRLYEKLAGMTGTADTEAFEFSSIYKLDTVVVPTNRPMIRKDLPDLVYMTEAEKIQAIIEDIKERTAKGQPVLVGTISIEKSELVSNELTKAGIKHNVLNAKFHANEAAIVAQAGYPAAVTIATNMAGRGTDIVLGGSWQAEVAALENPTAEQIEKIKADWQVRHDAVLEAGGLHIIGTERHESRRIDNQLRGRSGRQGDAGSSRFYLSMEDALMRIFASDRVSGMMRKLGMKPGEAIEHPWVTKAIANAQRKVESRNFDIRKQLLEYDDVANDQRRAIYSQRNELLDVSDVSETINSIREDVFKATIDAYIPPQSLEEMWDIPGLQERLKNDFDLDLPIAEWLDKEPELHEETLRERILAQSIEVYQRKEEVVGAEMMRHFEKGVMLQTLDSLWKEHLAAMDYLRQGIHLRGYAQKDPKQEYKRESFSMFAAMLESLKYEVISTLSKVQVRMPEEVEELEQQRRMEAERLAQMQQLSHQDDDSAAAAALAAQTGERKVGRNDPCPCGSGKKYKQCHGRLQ

In the case of `COc1ccnc(N2CCN(C(=O)c3csc(C(C)C)n3)CC2)n1`, the Percent Effect in experiment [1] is -7.52%; in experiment [2], 10.8%; in experiment [3], -3.77%; in experiment [4] it was 29.4%; in the experiment on Trypanosoma cruzi it was 9.68%; in [5], 5.21%. The Percent Effect is 7.3% in experiment [6]; 13% in the experiment listed under Homo sapiens; 4.3% in experiment [7]; 11.1% in experiment [8]; -11.3% in [9].
As to `COCC(NC(=O)c1ccc[nH]1)c1cccc(C(F)(F)F)c1` (stereo unspecified), the Percent Effect in experiment [1] is -6.18%; in [2], 2.74%; in [3], -4.37%; in experiment [4], 35.1%; in the experiment on Trypanosoma cruzi, 9.01%; in experiment [5], 32.3%. Also, the Percent Effect in experiment [6] was 4.79%; in the experiment filed under Homo sapiens, 3.46%; in experiment [7], 0%; in [8], 10%; in experiment [9], -5.6%.
For `O=C(c1cc(Cl)c2c(c1)OCO2)N1CCN(c2nccs2)CC1`, the Percent Effect is -3.24% in experiment [1]; 11% in [2]; -2.85% in experiment [3]; 1.89% in experiment [4]; 2.55% in the experiment on Trypanosoma cruzi; 3.18% in [5]. The Percent Effect in experiment [6] is 7.45%; in the experiment listed under Homo sapiens, 3.79%; in experiment [7], 7.53%; in experiment [8], 15%; in experiment [9], -3.25%.
As for `Cc1cc(CN2CCN(CC(O)C(C)(C)C)CC2)no1` (stereo unspecified), the Percent Effect is 0.683% in experiment [1]; 15.2% in experiment [2]; -2.9% in experiment [3]; 10.4% in experiment [4]; 4.63% in the experiment on Trypanosoma cruzi; 1.52% in experiment [5]. For the same compound, the Percent Effect in [6] was 4.83%; in the experiment filed under Homo sapiens, 14.7%; in experiment [7], 5.42%; in experiment [8] it was 16.5%; in experiment [9], -5.62%.
In the case of `Cc1noc(C)c1CN1CC2(CCN(C(=O)c3c[nH]cn3)C2)CC1=O` (stereo unspecified), the Percent Effect in experiment [1] was -0.0681%; in [2], 13.3%; in experiment [3], -2.8%; in experiment [4], 13.2%; with Trypanosoma cruzi, -3.48%; in experiment [5], -49.3%. Besides, the Percent Effect is 17.8% in experiment [6]; -2.42% in the experiment listed under Homo sapiens; 2.08% in experiment [7]; 17.5% in [8]; -4.57% in [9].
For `CCn1cc(C(=O)NCc2csc(Br)c2)cn1`, the Percent Effect in experiment [1] is -4.42%; in experiment [2] it was 3.8%; in experiment [3], 6.27%; in [4], 4.51%; in the experiment on Trypanosoma cruzi it was -2.97%; in [5], 3.23%. Moreover, the Percent Effect is 7.72% in experiment [6]; 13.6% in the experiment listed under Homo sapiens; -1.04% in [7]; 7.59% in experiment [8]; -2.95% in experiment [9].
Turning to `COc1nn(C)c2c1CCCN(C(=O)c1cc[nH]n1)C2`, the Percent Effect in experiment [1] is -5.44%; in experiment [2], -5.41%; in [3], 5.53%; in experiment [4], 2.19%; with Trypanosoma cruzi, -4.4%; in experiment [5], -0.319%. Besides, the Percent Effect in experiment [6] is 22.3%; in the experiment filed under Homo sapiens, -1.16%; in [7], -11.9%; in experiment [8], -12.8%; in [9], 6.55%.
Consider `CCOc1ccccc1OC1CCN(C(=O)c2ccc(=O)[nH]n2)CC1`, for which the Percent Effect in experiment [1] is -2.99%; in experiment [2], 13.2%; in experiment [3], 2.58%; in experiment [4], 7.38%; in the experiment with Trypanosoma cruzi it was 3.76%; in experiment [5] it was 2.3%. Moreover, the Percent Effect in experiment [6] was 12.9%; in the experiment filed under Homo sapiens, 6.53%; in experiment [7], 5.39%; in [8], 19.5%; in experiment [9] it was -2.32%.
As for `O=S(=O)(c1cccs1)N1CCCn2nnc(CN3CCCCC3)c2C1`, the Percent Effect is -2.04% in experiment [1]; 2.67% in experiment [2]; -7.89% in experiment [3]; 2% in [4]; 2.7% in the experiment with Trypanosoma cruzi; -43.5% in experiment [5]. The Percent Effect is -0.513% in experiment [6]; -33.6% in the experiment listed under Homo sapiens; -1.04% in experiment [7]; 2.5% in experiment [8]; -4.44% in [9].
As to `CC(C)CNC(=O)CN1C=Nc2ccccc2S1(=O)=O`, the Percent Effect in [1] is -6.73%; in experiment [2], 7.89%; in [3], 0.627%; in [4] it was -6.85%; in the experiment on Trypanosoma cruzi it was -10.6%; in experiment [5] it was 2.16%. For the same compound, the Percent Effect in experiment [6] was -1.95%; in the experiment listed under Homo sapiens, 2.69%; in experiment [7] it was 0.493%; in experiment [8] it was 6.17%; in [9] it was -5%.
For the compound `CCc1nnc2n1CCN(C(=O)c1ccc3nc(C)c(C)nc3c1)C2`, the Percent Effect in [1] is -3.88%; in [2], 1.39%; in experiment [3] it was 140%; in [4], 3.38%; in the experiment with Trypanosoma cruzi, 5.34%; in experiment [5], -1.32%. For the same compound, the Percent Effect in experiment [6] was 20.7%; in the experiment listed under Homo sapiens it was -6.8%; in experiment [7] it was 5.26%; in experiment [8], 15.4%; in experiment [9] it was -2.97%.
